Laboratory results reported in PubChem BioAssay.
Where “and” joins values, the source holds several entries; their conditions need not be identical. Equal entries are not always repeated. Calls of active or inactive are those of the source.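 The calls were made as follows, unless noted: active = compounds whose cell count with miR-34 switched on is under 0.7 times the count with it off; inactive = the rest.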

How the values were obtained:
[1] = sensitizers of A549 cells to miR-34 induction, primary screen, imaging, A549 dox-inducible miR-34, nuclei and caspase counts (AID 1347080); settings: A549 miR-34 inducible, Hoechst nuclei count, 48 h
[2] = survival rescue of mitochondrial mutant cells in low glucose, primary screen, MELAS cybrids, Rieske KO mouse fibroblasts, CellTiter-Glo (AID 1508586;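 active = mean z-score across replicates of 1.96 or higher in either the MELAS or the Rieske mutant cell line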;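 also: z relative to plate mean and SD of compound and empty wells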)
[3] = stronger effect = lower value, cell number ratio, induced over uninduced
[4] = measured here: relative caspase fold change +Dox/-Dox
[5] = measured here: total cells with miR-34 induction, stronger effect = lower value
[6] = measured here: total cells without miR-34 induction
[7] = MELAS cybrid survival, CellTiter-Glo 48 h, stronger effect = higher value
[8] = Rieske KO mouse fibroblast survival, CellTiter-Glo 72 h
Also: test concentration not given here.

| Compound | fold change [1, 3] | fold change [1, 4] | cell count [1, 5] | cell count [1, 6] | z-score [2, 7] | z-score [2, 8] |
| --- | --- | --- | --- | --- | --- | --- |
| CC1C[C@H]2[C@@H]3CCC4=CC(=O)C=C[C@]4(C)[C@]3(Cl)C(O)C[C@]2(C)[C@]1(OC(=O)c1ccco1)C(=O)CCl (stereo not given in full) | 0.916 (inactive) | 0.877 | 4380 | 4780 | -0.46 (inactive) | -0.518 |
| Cc1[nH]c(C=C2C(=O)Nc3ccc(S(=O)(=O)Cc4c(Cl)cccc4Cl)cc32)c(C)c1C(=O)N1CCCC1CN1CCCC1 (stereo not given) | 0.833 (inactive) | 1.46 | 4270 | 5130 | -0.699 (inactive) | 0.101 |
| Nc1ncnc2c1ncn2C1OC(CO)C(O)C1O (stereo not given) | 0.838 (inactive) and 0.824 (inactive) | 0.867 and 1.17 | 6490 and 8470 | 7740 and 10300 | -0.00177 (inactive) and -0.197 (inactive) | -2.04 and 0.972 |
| CC1=C(C(=O)O)N2C(=O)C(NC(=O)C(N)c3ccccc3)[C@@H]2SC1 (stereo not given in full) | 0.987 (inactive) | 0.849 | 7060 | 7150 | -0.417 (inactive) | 0.0723 |
| CS(=O)(=O)c1ccc(C(O)C(CF)NC(=O)C(Cl)Cl)cc1 (stereo not given) | 0.937 (inactive) | 0.642 | 8270 | 8820 | 0.0143 (inactive) | -0.0314 |
| CC(C)(C)c1ccc(-c2nc3ccccc3[nH]2)cc1 | 0.982 (inactive) | 0.555 | 8150 | 8300 | -0.625 (inactive) | -3.26 |
| CC(C)CC(NC(=O)CNC(=O)c1cc(Cl)ccc1Cl)B1OC(=O)CC(CC(=O)O)(C(=O)O)O1 (stereo not given) | 0.814 (inactive) | 0.899 | 1600 | 1960 | -0.37 (inactive) | -3.79 |
| O=C(C=Cc1ccc(O)c(O)c1)OC1C[C@@](O)(C(=O)O)CC(O)C1O (stereo not given in full) | 0.936 (inactive) | 0.802 | 8020 | 8570 | -0.38 (inactive) | -0.0852 |
| CCCCCOC(=O)Nc1nc(=O)n(C2OC(C)C(O)C2O)cc1F (stereo not given) | 0.881 (inactive) | 1.03 | 6790 | 7710 | -0.294 (inactive) | 0.792 |
| COC1C=CC=C(C)C(=O)NC2=CC(=O)C(NCCN(C)C)=C(CC(C)CC(OC)C(O)C(C)C=C(C)C1OC(N)=O)C2=O (stereo not given) | 1.03 (inactive) | 1.2 | 1450 | 1410 | 2.44 (active) | -2.5 |
| CCN(CC)C(=O)C(C#N)=Cc1cc(O)c(O)c([N+](=O)[O-])c1 | 1.2 (inactive) | 1.41 | 8600 | 7190 | -0.263 (inactive) | -0.169 |
| O=C1NC(=O)C(=Cc2ccc(-c3ccc(F)cc3)o2)S1 | 0.882 (inactive) | 0.688 | 8240 | 9340 | -0.386 (inactive) | 0.141 |
| CCNC(=O)CCCC=CCC1C(O)CC(O)C1C=CC(O)CCc1ccccc1 (stereo not given) | 0.925 (inactive) | 0.991 | 6700 | 7250 | -0.401 (inactive) | -0.137 |
| COc1ccc2cc1Oc1ccc(cc1)C[C@@H]1c3c(cc4c(c3Oc3cc5c(cc3OC)CCN(C)[C@@H]5C2)OCO4)CCN1C | 0.966 (inactive) | 1.15 | 4290 | 4440 | -0.206 (inactive) | -0.161 |
| O=C(CS(=O)Cc1ccco1)NCC=CCOc1cc(CN2CCCCC2)ccn1 (stereo not given) | 0.878 (inactive) | 0.735 | 8120 | 9240 | -0.242 (inactive) | -0.613 |
| COc1cc2c(cc1OC)CC(=O)N(CCCN(C)CC1Cc3cc(OC)c(OC)cc31)CC2 (stereo not given) | 0.865 (inactive) | 1.23 | 8090 | 9350 | -0.285 (inactive) | 0.346 |
| CC(C)n1c(C=CC(O)CC(O)CC(=O)O)c(-c2ccc(F)cc2)c2ccccc21 (stereo not given) | 1.12 (inactive) | 0.928 | 1580 | 1410 | 0.699 (inactive) | -1.97 |
| CC(C)OC(=O)OCOP(=O)(COC(C)Cn1cnc2c(N)ncnc21)OCOC(=O)OC(C)C (stereo not given) | 0.941 (inactive) | 0.831 | 7870 | 8370 | -0.399 (inactive) | 0.463 |
| Nc1nccc2c1ncn2C1C=C(CO)C(O)C1O (stereo not given) | 0.968 (inactive) | 0.366 | 4640 | 4800 | -0.724 (inactive) | -1.41 |
| COc1cc(OC)c(C=CS(=O)(=O)Cc2ccc(OC)c(NCC(=O)O)c2)c(OC)c1 | 1.02 (inactive) | 0.641 | 1610 | 1580 | 0.468 (inactive) | -0.375 |

| Compound | fold change [1, 3] | fold change [1, 4] | cell count [1, 5] | cell count [1, 6] | z-score [2, 7] | z-score [2, 8] |
| --- | --- | --- | --- | --- | --- | --- |
| OCC1OC(OCCc2ccc(O)cc2)C(O)C(O)C1O (stereo not given) | 0.962 (inactive) | 0.762 | 10000 | 10400 | -0.35 (inactive) | 0.467 |
| CN1CCC(NC(=O)c2cc(-c3c(O)cc(O)cc3Oc3ccc([N+](=O)[O-])cc3)on2)CC1 | 1.08 (inactive) | 0.376 | 2520 | 2330 | 2.88 (active) | -1.28 |
| COCCCOc1cc(CC(CC(N)C(O)CC(C(=O)NCC(C)(C)C(N)=O)C(C)C)C(C)C)ccc1OC (stereo not given) | 0.942 (inactive) | 0.734 | 7600 | 8060 | 0.18 (inactive) | -0.179 |
| N#CSc1cc(SC#N)c(N)nc1N | 1.07 (inactive) | 0.703 | 1940 | 1820 | -0.481 (inactive) | -2.9 |
| Cc1nc(NC(=O)N2CCCC2C(N)=O)sc1-c1csc(C(C)(C)C)n1 (stereo not given) | 0.968 (inactive) | 0.607 | 6880 | 7100 | -0.368 (inactive) | 0.104 |
| CC(NC(=O)CCc1nc2ccccc2c(=O)[nH]1)c1ccccc1 (stereo not given) | 0.914 (inactive) | 0.487 | 8620 | 9430 | -0.406 (inactive) | -0.138 |
| COC(=O)C(CCCN=C(N)N)NS(=O)(=O)c1ccc(C)cc1 (stereo not given) | 0.92 (inactive) | 0.589 | 8520 | 9260 | -0.296 (inactive) | 0.752 |
| CN(C)C(=O)c1ccc(S(=O)(=O)c2ccc(NC(=O)C(C)(O)C(F)(F)F)c(Cl)c2)cc1 (stereo not given) | 0.887 (inactive) | 0.601 | 6480 | 7310 | -0.391 (inactive) | -0.0234 |
| NC(N)=NN=Cc1c(Cl)cccc1Cl | 0.921 (inactive) | 0.613 | 8130 | 8830 | -0.139 (inactive) | -0.245 |
| CCCC1CC(C(=O)NC(C(C)O)[C@@H]2OC(SC)C(O)C(O)C2O)N(C)C1 (stereo not given in full) | 0.883 (inactive) | 0.66 | 9270 | 10500 | -0.388 (inactive) | -0.162 |
| NC(=O)C(CCC(F)(F)F)N(Cc1ccc(-c2ncon2)cc1F)S(=O)(=O)c1ccc(Cl)cc1 (stereo not given) | 0.918 (inactive) | 0.873 | 6710 | 7310 | -0.464 (inactive) | 0.74 |
| CC(=Cc1ccc(C(=O)O)cc1)c1ccc2c(c1)C(C)(C)CCC2(C)C | 0.986 (inactive) | 0.781 | 8250 | 8370 | -0.023 (inactive) | -0.2 |
| CC(=NNC(=S)N1CCC1)c1ccccn1 | 0.887 (inactive) | 0.742 | 1950 | 2200 | 7.64 (active) | -5.36 |
| CC(O)=C(C#N)C(=O)Nc1ccc(C(F)(F)F)cc1 | 0.904 (inactive) | 1.22 | 7860 | 8690 | -0.297 (inactive) | -0.28 |
| CC(=O)Nc1nc2c(Oc3cc(-c4ccc(C(F)(F)F)cc4)ncn3)cccc2s1 | 0.981 (inactive) | 0.45 | 8510 | 8670 | -0.457 (inactive) | -0.29 |
| CC(OC1OCCN(Cc2nn(P(=O)(O)O)c(=O)[nH]2)C1c1ccc(F)cc1)c1cc(C(F)(F)F)cc(C(F)(F)F)c1 (stereo not given) | 1.01 (inactive) | 0.443 | 5980 | 5920 | -0.192 (inactive) | -0.0927 |
| COC(=O)NC(C(=O)NC(Cc1ccccc1)C(O)CN(Cc1ccc(-c2ccccn2)cc1)NC(=O)C(NC(=O)OC)C(C)(C)C)C(C)(C)C (stereo not given) | 0.891 (inactive) | 0.981 | 6490 | 7280 | -0.349 (inactive) | 0.446 |
| N#CC(=C1SCC(c2ccc(Cl)cc2Cl)S1)n1ccnc1 (stereo not given) | 0.898 (inactive) | 1.64 | 8130 | 9050 | -0.162 (inactive) | -0.0913 |
| COc1cc(C2c3cc4c(cc3C(O[C@@H]3O[C@@H]5COC(C)O[C@H]5C(O)C3O)[C@H]3COC(=O)[C@H]23)OCO4)cc(OC)c1O (stereo not given in full) | 0.94 (inactive) | 1.28 | 2100 | 2240 | -0.7 (inactive) | -0.559 |
| CCCCNc1ncc(C(=O)NCc2ccc(-n3ccnc3)cc2)c(NC2CCC(O)CC2)n1 (stereo not given) | 1.3 (inactive) | 0.249 | 2450 | 1880 | 5.49 (active) | -1.88 |
